{"source": "PubChem BioAssay (Tox21)", "note": "Results filed as inconclusive are left out. Active and inactive are the calls of the source. Calls follow the shape of the full dose curve. % is scaled to controls: 0 for no effect and ±100 for the full control effect; potency is read from the fitted curve at half-maximal effect."}
{"experiment": "qHTS assay for small molecules that induce genotoxicity in human embryonic kidney cells expressing luciferase-tagged ATAD5 - cell viability (AID 651634); also: nearly all actives have a fitted effect of over 25% in size", "details": "HEK293T ATAD5-luc cells viability, CellTiter-Fluor, 15.5 h; series mostly up to 83.3 µM; activity, negative = cytotoxicity: at the top concentration", "source_text": "National Center for Advancing Translational Sciences [NCATS]\nNIH Chemical Genomics Center [NCGC]\nU.S. Environmental Protection Agency [EPA]\nNational Institutes of Environmental Health Sciences [NIEHS]\nNational Toxicology Program [NTP]\nU.S. Food and Drug Administration [FDA]\nEnhanced Level of Genome Instability Gene 1 (ELG1; human ATAD5) protein levels increase in response to various types of DNA damage. Using a luciferase reporter-gene tagged with ElG1, a cell-based assay [developed by Kyungjae Myung, NHGRI, NIH] was used to measure the induction of ATAD5 in human embryonic kidney cells (HEK293T). So, increase in luciferase activity can be used to identify the compounds that cause genetic stress. In addition to genotoxicity, these cells were also used to test for cytotoxicity by measuring the protease activity within live cells.\nTox21 Assay Protocol Summary:\nFor cytotoxicity screening, 2,000 cells in 5 uL/well were dispensed into white, solid-bottom 1536-well plates using a Multidrop Combi (Thermo Scientific) dispenser. Following transfer of 23 nL compound or DMSO vehicle by a pin tool, the plates were incubated 15.5 hr at 37C and 5% CO2. 1 ul CellTiter-Fluor reagent (Promega, Madison, WI) was then added to each plate and following 30 min incubation at 37C, fluorescence intensity was quantified on a ViewLux CCD-based plate reader."}
{"smiles": "COc1cc(/C=C/C(=O)O[C@H]2CC[C@]34C[C@]35CC[C@]3(C)[C@@H]([C@H](C)CCC=C(C)C)CC[C@@]3(C)[C@@H]5CC[C@H]4C2(C)C)ccc1O", "Potency": "inactive"}
{"smiles": "c1ccc(CSCc2ccccc2)cc1", "activity, negative = cytotoxicity": "7.53% (inactive)"}
{"smiles": "CC/C(=C(\\c1ccc(O)cc1)c1ccc(OCCN(C)C)cc1)c1ccccc1", "Potency": "61.3 µM (active)"}
{"smiles": "CCCCCCCCS(=O)C(C)Cc1ccc2c(c1)OCO2", "note": "(stereo not given)", "activity, negative = cytotoxicity": "-5.42% [at 95.3 µM] (inactive)"}
{"smiles": "COc1c(C)c2c(c(O)c1C/C=C(\\C)CCC(=O)O)C(=O)OC2", "Potency": "0.202 µM (active)"}
{"smiles": "CCCCCCCCn1sc(Cl)c(Cl)c1=O", "Potency": "19.3 µM (active)"}
{"smiles": "CCCC/C=C/CCCCO", "activity, negative = cytotoxicity": "19.7% (inactive)"}
{"smiles": "CC(C)C(C)(C)C(C)(C)C(C)(C)S", "activity, negative = cytotoxicity": "23.5% (inactive)"}
{"smiles": "CCC1OCC(COc2ccc(Oc3ccccc3)cc2)O1", "note": "(stereo not given)", "activity, negative = cytotoxicity": "12.2% (inactive)"}
{"smiles": "CCCCCCCCCCCC[N+](C)(C)CCCCCCCCCCCC", "Potency": "68.6 µM (active)"}
{"smiles": "CC(NN)c1ccccc1", "note": "(stereo not given)", "activity, negative = cytotoxicity": "15.6% (inactive)"}
{"smiles": "CCCCN(CCCC)C(=O)N(CCCC)CCCC", "activity, negative = cytotoxicity": "10.4% (inactive)"}
{"smiles": "CNCc1cc(F)ccc1Oc1ccc(Cl)c(Cl)c1", "activity, negative = cytotoxicity": "26.2% (inactive)"}
{"smiles": "CNC(=O)c1ccccc1", "activity, negative = cytotoxicity": "3.27% (inactive)"}
{"smiles": "CCOC(=O)O[C@]1(C(=O)OCCl)CC[C@H]2[C@@H]3CCC4=CC(=O)C=C[C@]4(C)[C@H]3[C@@H](O)C[C@@]21C", "activity, negative = cytotoxicity": "12.4% (inactive)"}
{"smiles": "NC(=O)CC[C@@H]1NC(=O)[C@H](Cc2ccccc2)NC(=O)[C@H](Cc2ccc(O)cc2)NC(=O)CCSSC[C@@H](C(=O)N2CCC[C@H]2C(=O)N[C@@H](CCCN=C(N)N)C(=O)NCC(N)=O)NC(=O)[C@H](CC(N)=O)NC1=O", "Potency": "inactive"}
{"smiles": "COc1cc(-c2nc(NC(=O)c3cc4cc(C)cc(C)c4n3CC(=O)O)sc2CCC2CCCCC2)c(OC)cc1Cl", "Potency": "39.7 µM (active)"}
{"smiles": "CN(C)c1ccc(C2(c3ccc(N(C)C)cc3)OC(=O)c3cc(N(C)C)ccc32)cc1", "activity, negative = cytotoxicity": "12.3% (inactive)"}
{"smiles": "NNc1nc(-c2ccc(N)cc2)cs1", "Potency": "24.3 µM (active)"}
{"smiles": "CCCCN(CCCC)c1ccc(C(=O)c2ccccc2C(=O)O)c(O)c1", "activity, negative = cytotoxicity": "-18.9% [at 95.3 µM] (inactive)"}
{"smiles": "Oc1ccc(Cl)cc1Sc1cc(Cl)ccc1O", "Potency": "19.3 µM (active)"}
{"smiles": "CCOC(=O)/C=C(C)/C=C/C=C(C)/C=C/c1c(C)cc(OC)c(C)c1C", "activity, negative = cytotoxicity": "14.4% (inactive)"}
{"smiles": "CCCCC(CC)COC(=O)c1ccccc1C(=O)O", "note": "(stereo not given)", "activity, negative = cytotoxicity": "25.7% [at 95.3 µM] (inactive)"}
{"smiles": "O=C(Oc1cccc2cccnc12)c1ccccc1", "activity, negative = cytotoxicity": "-7.25% (inactive)"}
{"smiles": "CCOC(=O)O[C@H](C)OC(=O)c1ccc2c(c1)cc(C(=O)NC1CCN(C(C)C)CC1)n2Cc1cc(-c2ccc(Cl)s2)on1", "Potency": "57.1 µM (active)"}
{"smiles": "CN(C)c1ccc(SC#N)cc1", "activity, negative = cytotoxicity": "-18.9% (inactive)"}
{"smiles": "CCCCCCCCCCCCCC[P+](CCCC)(CCCC)CCCC", "note": "(tested in a mixture with another compound)", "Potency": "48.9 µM (active)"}
{"smiles": "Cc1cc(O)c(Cl)c(C)c1Cl", "Potency": "61.1 µM (active)"}
{"smiles": "C[n+]1ccn(Cc2ccccc2)c1", "activity, negative = cytotoxicity": "2.15% (inactive)"}
{"smiles": "CCC(C)(C)C1CCCCC1OC(C)=O", "note": "(stereo not given)", "activity, negative = cytotoxicity": "18% (inactive)"}
{"smiles": "O=C1c2ccccc2Cc2ccccc21", "activity, negative = cytotoxicity": "-17.8% [at 95.3 µM] (inactive)"}
{"smiles": "Oc1cc2ccccc2c2ccccc12", "Potency": "17.2 µM (active)"}
{"smiles": "O=C(NO)C1(NS(=O)(=O)c2ccc(Oc3ccc(F)cc3)cc2)CCOCC1", "activity, negative = cytotoxicity": "5.97% (inactive)"}
{"smiles": "CN1CCN(CCC(=O)N2c3ccccc3Sc3ccc(C(F)(F)F)cc32)CC1", "activity, negative = cytotoxicity": "1.6% (inactive)"}
{"smiles": "Clc1ccc2cc3ccccc3cc2c1", "activity, negative = cytotoxicity": "31.9% (inactive)"}
{"smiles": "CCC1=C[C@@H]2CN(C1)Cc1c([nH]c3ccccc13)[C@@](C(=O)OC)(c1cc3c(cc1OC)N(C)[C@H]1[C@@](O)(C(=O)OC)[C@H](OC(C)=O)[C@]4(CC)C=CCN5CC[C@]31[C@@H]54)C2", "Potency": "1.19 µM (active)"}
{"smiles": "CCCCC(CC)CN=C(N)NC(N)=NCCCCCCN=C(N)NC(N)=NCC(CC)CCCC", "note": "(stereo not given)", "Potency": "26.6 µM (active)"}
{"smiles": "CCC(N)(CO)CO", "activity, negative = cytotoxicity": "20.3% [at 95.3 µM] (inactive)"}
{"smiles": "Cc1cccc2c1cc1ccc3cccc4ccc2c1c34", "activity, negative = cytotoxicity": "95.9% [at 95.3 µM] (inactive)"}
{"smiles": "CC(C)n1nc(-c2cc3cc(O)ccc3[nH]2)c2c(N)ncnc21", "Potency": "0.75 µM (active)"}
